# Results taken from the supplement of paper PMC4466140.
# B1: unnamed (peptide)
# chain: PSTMDFPKLPSFQNS
# What was measured:
# Test in all cases: SPOT peptide array binding signal intensity (averaged, normalized) (arbitrary units (background-subtracted, floor 0; scale differs between SH3 domains)); higher = stronger binding of the SH3 domain to the peptide
# [1] = target: AgAbp1
# How it was run: (§1)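 E. coli BL21(DE3) was used to express GST-fused SH3 domains from four yeast species, which were then purified on glutathione Sepharose. These were incubated at 10 μg/ml in TBS-based blocking buffer overnight at 4°C on cellulose membranes carrying synthetic 15-mer peptides, in which cysteines were replaced by serines. Binding signal is the replicate average of normalized, background-subtracted spot intensity, in arbitrary units that differ between domains.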
# [2] = target: AgBbc1
# How it was run: as §1
# [3] = target: AgBem1-D1
# How it was run: as §1
# [4] = target: AgBzz1-D1
# How it was run: as §1
# [5] = target: AgBzz1-D2
# How it was run: as §1
# [6] = target: AgCyk3
# How it was run: as §1
# [7] = target: AgFus1
# How it was run: as §1
# [8] = target: AgHof1
# How it was run: as §1
# [9] = target: AgHse1
# How it was run: as §1
# [10] = target: AgLsb1
# How it was run: as §1
# [11] = target: AgLsb4
# How it was run: as §1
# [12] = target: AgMyo5
# How it was run: as §1
# [13] = target: AgNbp2
# How it was run: as §1
# [14] = target: AgRvs167
# How it was run: as §1
# [15] = target: AgSho1
# How it was run: as §1
# [16] = target: AgSla1-D1-D2
# How it was run: as §1
# [17] = target: AgSla1-D3
# How it was run: as §1
# [18] = target: CaAbp1-D1
# How it was run: as §1
# [19] = target: CaAbp1-D2
# How it was run: as §1
# [20] = target: CaBbc1
# How it was run: as §1
# [21] = target: CaBem1-D1
# How it was run: as §1
# [22] = target: CaBzz1-D1
# How it was run: as §1
# [23] = target: CaBzz1-D2
# How it was run: as §1
# [24] = target: CaCyk3
# How it was run: as §1
# [25] = target: CaFus1
# How it was run: as §1
# [26] = target: CaHof1
# How it was run: as §1
# [27] = target: CaHse1
# How it was run: as §1
# [28] = target: CaLsb1
# How it was run: as §1
# [29] = target: CaLsb4
# How it was run: as §1
# [30] = target: CaMyo5
# How it was run: as §1
# [31] = target: CaNbp2
# How it was run: as §1
# [32] = target: CaRvs167
# How it was run: as §1
# [33] = target: CaRvs167-3
# How it was run: as §1
# [34] = target: CaSho1
# How it was run: as §1
# [35] = target: CaSla1-D1-D2
# How it was run: as §1
# [36] = target: CaSla1-D3
# How it was run: as §1
# [37] = target: ScAbp1
# How it was run: as §1
binder,measurement,setting,value
B1,SPOT peptide array binding signal intensity,[1],3
same,SPOT peptide array binding signal intensity,[2],10.5
same,SPOT peptide array binding signal intensity,[3],88.5
same,SPOT peptide array binding signal intensity,[4],13
same,SPOT peptide array binding signal intensity,[5],≤ 0
same,SPOT peptide array binding signal intensity,[6],≤ 0
same,SPOT peptide array binding signal intensity,[7],347
same,SPOT peptide array binding signal intensity,[8],63.2
same,SPOT peptide array binding signal intensity,[9],198
same,SPOT peptide array binding signal intensity,[10],0.5
same,SPOT peptide array binding signal intensity,[11],6
same,SPOT peptide array binding signal intensity,[12],13.5
same,SPOT peptide array binding signal intensity,[13],179
same,SPOT peptide array binding signal intensity,[14],3.5
same,SPOT peptide array binding signal intensity,[15],376
same,SPOT peptide array binding signal intensity,[16],≤ 0
same,SPOT peptide array binding signal intensity,[17],0.5
same,SPOT peptide array binding signal intensity,[18],0.5
same,SPOT peptide array binding signal intensity,[19],43.5
same,SPOT peptide array binding signal intensity,[20],34.5
same,SPOT peptide array binding signal intensity,[21],54
same,SPOT peptide array binding signal intensity,[22],85
same,SPOT peptide array binding signal intensity,[23],57.5
same,SPOT peptide array binding signal intensity,[24],8
same,SPOT peptide array binding signal intensity,[25],1020
same,SPOT peptide array binding signal intensity,[26],1
same,SPOT peptide array binding signal intensity,[27],156
same,SPOT peptide array binding signal intensity,[28],0.5
same,SPOT peptide array binding signal intensity,[29],390
same,SPOT peptide array binding signal intensity,[30],95.5
same,SPOT peptide array binding signal intensity,[31],340
same,SPOT peptide array binding signal intensity,[32],33.3
same,SPOT peptide array binding signal intensity,[33],6.5
same,SPOT peptide array binding signal intensity,[34],1290
same,SPOT peptide array binding signal intensity,[35],136
same,SPOT peptide array binding signal intensity,[36],157
same,SPOT peptide array binding signal intensity,[37],3
